According to PubChem BioAssay (NCATS):
Results filed as inconclusive are left out. Calls of active or inactive are those of the source. Unless noted, calls come from the whole dose curve.

Key:
[1] = qHTS for Inhibitors of the Functional Ribonucleoprotein Complex (vRNP) of Lassa (LASV) Arenavirus: LASV Primary Screen - GLuc reporter signal (AID 1347082; calls by dose curve; tested in HEK293 reporter line; note: nearly all actives have a fitted effect of over 60% in size)
[2] = qHTS for Inhibitors of the Functional Ribonucleoprotein Complex (vRNP) of Lassa (LASV) Arenavirus: Viability assay - alamar blue signal for LASV Primary Screen (AID 1347083; calls by dose curve; tested in HEK293 reporter line; note: nearly all actives have a fitted effect of over 80% in size)
[3] = qHTS for Inhibitors of the Functional Ribonucleoprotein Complex (vRNP) of Lymphocytic Choriomeningitis Arenaviruses (LCMV): Viability assay - alamar blue signal for LCMV Primary Screen (AID 1347085; calls by dose curve; tested in HEK293 reporter line; note: nearly all actives have a fitted effect of over 80% in size)
[4] = molecular target: Nucleoprotein (Lymphocytic choriomeningitis virus (strain Armstrong)) (UniProt P09992); experiment: qHTS for Inhibitors of the Functional Ribonucleoprotein Complex (vRNP) of Lymphocytic Choriomeningitis Arenaviruses (LCMV): LCMV Primary Screen - GLuc reporter signal (AID 1347086); note: nearly all actives have a fitted effect of over 70% in size

Measured: Potency
Note: series mostly up to about 57 µM.

Nucleoprotein (Lymphocytic choriomeningitis virus (strain Armstrong)), sequence (P09992 whole entry, looked up): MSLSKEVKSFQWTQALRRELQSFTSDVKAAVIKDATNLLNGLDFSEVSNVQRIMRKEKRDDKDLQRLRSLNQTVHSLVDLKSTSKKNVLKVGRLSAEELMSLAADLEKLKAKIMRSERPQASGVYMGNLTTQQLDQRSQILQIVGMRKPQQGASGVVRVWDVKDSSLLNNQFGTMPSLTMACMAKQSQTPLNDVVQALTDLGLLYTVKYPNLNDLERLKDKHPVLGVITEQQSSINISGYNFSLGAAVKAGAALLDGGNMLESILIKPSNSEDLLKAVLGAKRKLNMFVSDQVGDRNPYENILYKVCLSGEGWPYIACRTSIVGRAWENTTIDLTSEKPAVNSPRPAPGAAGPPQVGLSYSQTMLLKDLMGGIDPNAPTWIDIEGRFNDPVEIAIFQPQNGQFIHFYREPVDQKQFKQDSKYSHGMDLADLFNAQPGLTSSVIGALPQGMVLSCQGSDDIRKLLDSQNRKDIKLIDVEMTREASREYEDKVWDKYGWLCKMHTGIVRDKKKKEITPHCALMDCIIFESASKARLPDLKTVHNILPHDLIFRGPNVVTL

CC(=O)Oc1cccc2c1C(=O)c1c(OC(C)=O)cc(C(=O)O)cc1C2=O
inactive: [1] | [2] | [3] | [4]

CC[C@]12CCCN3CCc4c(n(c5ccccc45)[C@@](O)(C(=O)OC)C1)[C@@H]32
inactive: [1] | [2] | [3] | [4]

O=C(O)[C@@H]1[C@H]2C[C@H]3c4[nH]c5ccccc5c4CCN3C[C@@H]2CC[C@@H]1O
inactive: [1] | [2] | [3] | [4]

CC(C)(C)C(=O)Oc1ccc(S(=O)(=O)Nc2ccccc2C(=O)NCC(=O)O)cc1
inactive: [1] | [2] | [3] | [4]

CC(C(=O)O)c1ccc2c(c1)[nH]c1ccc(Cl)cc12 (stereo not drawn)
inactive: [1] | [2] | [3] | [4]

O=c1[nH]c(=O)n([C@H]2O[C@H](CO)[C@@H](O)[C@@H]2O)cc1/C=C\Br
inactive: [1] | [2] | [3] | [4]

Clc1cccc(C(c2ccc3nc[nH]c3c2)n2ccnc2)c1 (stereo not drawn)
inactive: [1] | [2] | [3] | [4]

CC(CCc1ccc2c(c1)OCO2)NN (stereo not drawn)
inactive: [1] | [2] | [3] | [4]

CC(=O)Nc1ccc(OC(=O)c2ccccc2OC(C)=O)cc1
inactive: [1] | [2] | [3] | [4]

Cc1c[nH]c2ccccc12
inactive: [1] | [2] | [3] | [4]

CCOC(=O)NNc1ccc(N(CC)CC(C)O)nn1 (stereo not drawn)
inactive: [1] | [2] | [3] | [4]

CCOc1ccc(NS(=O)(=O)c2ccc(N)cc2)nn1
inactive: [1] | [2] | [3] | [4]

O=C(O)c1ccccc1S
inactive: [1] | [2] | [3] | [4]

CC(=O)NO
inactive: [1] | [2] | [3] | [4]

Oc1cccc(O)c1
inactive: [1] | [2] | [3] | [4]

C[C@]12C=CC(=O)C=C1CC[C@@H]1[C@@H]2C(=O)C[C@@]2(C)[C@H]1CC[C@]2(O)C(=O)CO
inactive: [1] | [2] | [3] | [4]

NCCc1ccn[nH]1
inactive: [1] | [2] | [3] | [4]

O=C(Nc1ccc(Cl)c(Cl)c1)C1CC1
inactive: [1] | [2] | [3] | [4]

CC(C)(C)c1cc(C=O)cc(C(C)(C)C)c1O
inactive: [1] | [2] | [3] | [4]

O=C(O)Cc1csc(-c2ccc(Cl)cc2)n1
inactive: [1] | [2] | [3] | [4]

NC(=O)c1ccccc1O
inactive: [1] | [2] | [3] | [4]

Nc1ccn([C@@H]2CS[C@H](CO)O2)c(=O)n1
inactive: [1] | [2] | [3] | [4]

CC(=O)OCC(=O)[C@@]1(O)[C@H](OC(C)=O)C[C@H]2[C@@H]3CCC4=CC(=O)C=C[C@]4(C)[C@@]3(F)[C@@H](O)C[C@@]21C
inactive: [1] | [2] | [3] | [4]

Cc1onc(-c2ccccc2)c1-c1ccc(S(N)(=O)=O)cc1
inactive: [1] | [2] | [3] | [4]

COc1ccc(C(=O)NCc2ccc(OCCN(C)C)cc2)cc1OC
inactive: [1] | [2] | [3] | [4]

C=CC(N)CCC(=O)O (stereo not drawn)
inactive: [1] | [2] | [3] | [4]

Cc1onc(-c2c(Cl)cccc2Cl)c1C(=O)Cl
inactive: [1] | [2] | [3] | [4]

CN1CCN(CC(=O)N2c3ccccc3C(=O)Nc3cccnc32)CC1
inactive: [1] | [2] | [3] | [4]

C#C[C@]1(O)CC[C@H]2[C@@H]3CCc4cc(OC5CCCC5)ccc4[C@H]3CC[C@@]21C
inactive: [1] | [2] | [3] | [4]

CC(=O)OC(C)C[N+](C)(C)C (stereo not drawn)
inactive: [1] | [2] | [3] | [4]

Oc1ccccc1
inactive: [1] | [2] | [3] | [4]

CC(=O)N[C@@H](CCC(=O)O)C(=O)O
inactive: [1] | [2] | [3] | [4]

O=c1[nH]cnc2nc[nH]c12
inactive: [1] | [2] | [3] | [4]

O=S(=O)(O)CCS
inactive: [1] | [2] | [3] | [4]

CCN(CC)CCNC(=O)c1cc(S(C)(=O)=O)ccc1OC
inactive: [1] | [2] | [3] | [4]

CC(=O)[C@@]1(O)CC[C@H]2[C@@H]3C[C@H](C)C4=CC(=O)C=C[C@]4(C)[C@@]3(F)[C@@H](O)C[C@@]21C
inactive: [1] | [2] | [3] | [4]

O=c1[nH]c(=O)n([C@H]2C[C@H](O)[C@@H](CO)O2)cc1Br
inactive: [1] | [2] | [3] | [4]
